Data published in the supplement of paper PMC10732440.
± gives the standard deviation of the averaged measurements.

System: Caenorhabditis elegans N2 infected with Nematocida parisii ERTm1
Assay: progeny production relative to DMSO uninfected control; higher = more progeny despite microsporidia infection (inhibition of infection with low host toxicity)
Conditions: infection time 6 days
Outline: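 Progeny production is reported as a percentage of spore-free vehicle wells and averaged across replicates. It was measured after bleach-synchronised wild-type C. elegans L1 larvae (100 per well) spent 6 days shaking at 21°C in K-medium with E. coli OP50, 15,000 N. parisii spores/μL and compound at 100 μM or 40 μM in 1% DMSO. Counting used Rose Bengal staining, flatbed scanning and WorMachine, and each compound and dose was tested three times.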

Row | Structure (SMILES) | progeny production (40 µM) [%] | progeny production (100 µM) [%]
1 | O=C1c2cccc3cccc(c23)C(=O)N1CC1CO1 (centres undefined) | 7.39 ± 4.7 | 44.9 ± 30
2 | COc1ccc(C2CNC(=O)C2)cc1OC1CCCC1 (centres undefined) | 4.65 ± 2.2 | 11.2 ± 9.9
3 | OCCCCn1cnc2c(O)nc(NCc3ccc(Cl)c(Cl)c3)nc21 | 4.76 ± 1.4 | 10.6 ± 7.9
4 | O=S(=O)(Nc1cccc2cccnc12)c1ccccc1 | 5.03 ± 2.5 | 12.9 ± 7.2
5 | COc1ccc(CNC(=O)C2CCN([C@H](C)c3cccc4ccccc34)CC2)cc1 | 4.66 ± 2.1 | 15.7 ± 6.6
6 | NC(=O)c1cnccn1 | 6.68 ± 7.5 | 6.97 ± 1.1
7 | COc1cc(NCc2ccc3nc(N)nc(N)c3c2C)cc(OC)c1OC | 2.11 ± 0.79 | –
8 | NCc1ccc(S(N)(=O)=O)cc1 | 5.64 ± 3.5 | 7.3 ± 1.6
9 | O=C(CP(=O)(O)O)NCCc1cccc(Oc2ccccc2)c1 | 4.04 ± 0.94 | –
10 | CC1CN(c2ncnc3c2c(-c2ccccc2)cn3-c2ccc(F)cc2)CC(C)O1 (centres undefined) | 4.39 ± 1.6 | 13.4 ± 13
11 | O=C(Nc1ccc(F)cc1)c1nn(-c2ccccc2)c(=O)cc1Cl | 5.87 ± 3.4 | 14 ± 9.4
12 | c1cc(CN2CCCNCCNCCCNCC2)ccc1CN1CCCNCCNCCCNCC1 | 2.33 ± 1 | 9.51 ± 8.6
13 | CN(O)C(=O)c1cc2c(CN3CCC[C@H]3C(N)=O)cn(Cc3ccc(F)cc3)c2cn1 | 3.84 ± 1.6 | 11.1 ± 4.5
14 | Fc1ccc(-n2cc(Cn3c(-c4cccc(F)c4)nc4ccccc43)nn2)cc1 | 3.69 ± 0.39 | –
15 | Cc1ccccc1NC(=O)Nc1cccc([N+](=O)[O-])c1 | 4.55 ± 2.1 | 13.8 ± 4.8
16 | CN1CCN(Cc2ccc(-c3cnc4[nH]cc(-c5ccc6[nH]ccc6c5)c4c3)cc2)CC1 | 9.2 ± 4.8 | 14.6 ± 5.6
17 | Cc1cc(-c2ccccc2)c(C(=O)C(=O)Nc2ccc(N3CCN(c4ncc(F)cn4)CC3)cc2)n1C | 2.94 ± 0.74 | –
18 | NC(=O)c1ccc(I)c([N+](=O)[O-])c1 | 1.54 ± 0.63 | 10 ± 2.6
19 | COc1ccc2cc3[n+](cc2c1OCCN(CCn1cncn1)Cc1ccc(F)cc1F)CCc1cc2c(cc1-3)OCO2 | 5.91 ± 1.2 | 17.3 ± 14
20 | CC[C@H](CO)Nc1nc(NCc2ccccc2)c2ncn(C(C)C)c2n1 | 4.15 ± 1.7 | 13.5 ± 9.8
21 | Clc1ccc(Cn2c(CN3CCCC3)nc3ccccc32)cc1 | 3.41 ± 1.9 | 6.88 ± 1.8
22 | CC(C)C(=O)N[C@H]1[C@H]([C@H](O)[C@H](O)CO)OC(C(=O)O)=C[C@@H]1N=[N+]=[N-] | 5.36 ± 3.2 | 14.6 ± 5.9

Row | Structure (SMILES) | progeny production (40 µM) [%] | progeny production (100 µM) [%]
23 | Clc1cc(Cl)c2c(c1)CCc1ccccc1C2n1ccnc1 (centres undefined) | 7.16 ± 0.49 | –
24 | C(=C\c1nc2ccccc2[nH]1)/c1ccc2c(c1)OCO2 | 7.35 ± 5.9 | 16.6 ± 18
25 | Cc1cc(CCOc2c(C)cc(-c3nnn(C)n3)cc2C)on1 | 4.64 ± 1.1 | 8.74 ± 2.1
26 | Cc1[nH]c2ccccc2c1CCNCc1ccc(/C=C/C(=O)NO)cc1 | 6.83 ± 2.5 | 9.79 ± 7.8
27 | CCNC(=O)Nc1cc(-c2ccccc2)c(-c2cncc(C(=O)O)c2)cn1 | 3.89 ± 0.4 | 28.1 ± 28
28 | CC(C)(C)c1ccc(C(=O)NC(=O)N2CCCc3ccccc32)cc1 | 4.23 ± 2.6 | 22.1 ± 18
29 | OC1O[C@H](CSc2ccc(F)cc2)[C@@H](O)[C@H]1O (some centres undefined) | 5.22 ± 0.52 | 9.44 ± 6.8
30 | Nc1nnnn1CCOc1c2[nH]c3ccc(Cl)cc3c2cc2c1[nH]c1ccc(Cl)cc12 | 5.74 ± 5.8 | 8.85 ± 7.7
31 | COc1ccc(COc2cc3oc(=O)c4cc(C(C)O)ccc4c3cc2OC)cc1 (centres undefined) | 5.78 ± 0.94 | 10.9 ± 7
32 | Cc1cc(NS(=O)(=O)c2ccc(-c3ccc(F)cc3F)cc2)no1 | 4.39 ± 1.9 | –
33 | Cc1cccc(C)c1C(=O)Nc1nc(-c2ccccn2)cc2ccccc12 | 4.99 ± 2.4 | 6.64 ± 4.7
34 | Nc1nc(Nc2ccc3nc(-c4ccc(F)cc4)cc(N)c3c2)cc(-c2ccccc2)n1 | 3.92 ± 1.1 | 7.7 ± 7.8
35 | O=C(NCCN1CCCCC1)c1cccc(C(F)(F)F)c1 | 5.09 ± 1.5 | 18.2 ± 16
36 | C=C(C)n1c(=O)n(Cc2ccccc2C)c2ccccc21 | 6.26 ± 0.83 | 14.5 ± 10
37 | CC1(C)CC(NC(=O)C(=O)Nc2ccc(Cl)cc2)CC(C)(C)N1 | 2.32 ± 0.043 | 8.19 ± 5.5
38 | COc1cc(C)c2c(Oc3cccc(C(F)(F)F)c3)c(OC)cc(NC(C)CCCN)c2n1 (centres undefined) | 4.23 ± 1 | –
39 | OB1OCc2c1ccc(Cl)c2F | 4.06 ± 1 | 18.5 ± 12
40 | Cc1cc(O)c2c(c1)C(=O)c1c(I)c(O)c(I)c(O)c1C2=O | 8.9 ± 5.8 | 25.1 ± 5.2
41 | C=C(C)[C@@H]1CC[C@]2(C(=O)O)CC[C@]3(C)[C@H](CC[C@@H]4[C@@]5(C)CC[C@H](O)C(C)(C)[C@@H]5CC[C@]43C)[C@@H]12 | 6.56 ± 0.21 | 9.57 ± 2
42 | CC(C)(C)OC(=O)NCc1ccc(C(=O)N[C@H]2CCOC2=O)cc1 | 5.57 ± 4.2 | 24.3 ± 18
43 | O=c1ccc2ncc(=O)n3c2n1CC3CN1CCC(NCc2cc3c(cn2)OCCC3)CC1 (centres undefined) | 2.13 ± 0.25 | 18.2 ± 18
